Measurements from PubChem BioAssay AID588358 (NMMLSC, 2011).
In all, about 310,000 compounds went through this assay and about 1,500 (0.48%) were called active.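 How the source made its calls: active means binding more than 3 SD below its plate's average and above zero; inconclusive means below that plate limit but binding exactly zero; inactive means the rest.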 What follows is part of a selection rich in actives, with near analogues and random picks from the rest.

Molecular target: Desmoglein-3 (Homo sapiens) (UniProt P32926)
Assay: inhibitors of pemphigus antibody binding to DSG3, primary screen, biochemical, bead-based, flow cytometry, scFv-GFP (AID 588358);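 further: hits lower antibody fragment binding to DSG3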
Settings: DSG3-coupled beads, scFv-anti-DSG3-GFP binding, at 10 µM, active compounds read low

Desmoglein-3 (Homo sapiens), sequence (P32926 whole entry, looked up, the tested form may be a part): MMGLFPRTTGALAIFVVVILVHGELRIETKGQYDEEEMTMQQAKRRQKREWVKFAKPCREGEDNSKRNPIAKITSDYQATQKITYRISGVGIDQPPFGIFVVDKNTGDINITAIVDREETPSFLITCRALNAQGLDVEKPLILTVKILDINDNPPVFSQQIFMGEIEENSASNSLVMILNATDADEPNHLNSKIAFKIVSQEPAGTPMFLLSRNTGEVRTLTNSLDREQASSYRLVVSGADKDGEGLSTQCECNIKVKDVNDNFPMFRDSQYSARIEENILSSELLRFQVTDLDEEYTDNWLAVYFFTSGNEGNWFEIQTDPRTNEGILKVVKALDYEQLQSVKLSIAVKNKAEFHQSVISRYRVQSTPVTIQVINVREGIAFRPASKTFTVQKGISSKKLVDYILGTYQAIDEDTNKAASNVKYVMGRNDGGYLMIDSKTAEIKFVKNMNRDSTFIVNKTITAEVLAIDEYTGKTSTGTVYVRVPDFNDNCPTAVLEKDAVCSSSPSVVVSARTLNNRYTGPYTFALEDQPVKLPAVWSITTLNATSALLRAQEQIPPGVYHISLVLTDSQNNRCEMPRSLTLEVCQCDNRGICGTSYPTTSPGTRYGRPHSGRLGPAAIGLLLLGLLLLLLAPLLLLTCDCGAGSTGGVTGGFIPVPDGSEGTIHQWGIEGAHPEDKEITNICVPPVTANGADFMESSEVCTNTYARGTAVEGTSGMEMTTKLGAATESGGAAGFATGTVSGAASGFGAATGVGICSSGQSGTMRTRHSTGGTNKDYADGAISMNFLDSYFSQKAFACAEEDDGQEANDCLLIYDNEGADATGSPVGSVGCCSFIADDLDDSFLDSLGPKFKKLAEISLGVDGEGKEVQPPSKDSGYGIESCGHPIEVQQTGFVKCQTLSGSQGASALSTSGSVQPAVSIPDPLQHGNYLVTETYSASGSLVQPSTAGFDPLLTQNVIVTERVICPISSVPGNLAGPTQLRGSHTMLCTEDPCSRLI

Row | Structure (SMILES) | binding (percent of control)
1 | c1ccc(CCNC2CCCCCC2)cc1 | 68.9% (active)
2 | c1cc2c(cc1CCNC1CCCCCC1)OCO2 | 97.2% (inactive)
3 | OC(CNC1CCCCC1)c1ccccc1 (stereo not given) | 107% (inactive)
4 | CN1CCC[C@@H]1CCO[C@](C)(c1ccccc1)c1ccc(Cl)cc1 | 102% (inactive)
5 | Cc1ncoc1C(=O)NCC1=C(c2cccc3ccccc23)C[C@@H]2CC[C@H]1N2Cc1ccco1 | 108% (inactive)
